Results from PubChem BioAssay AID1159580 (chemical genetic matrix, 2015).
Hit rate of the full screen: of about 5,500 compounds, about 2,000 (36%) were called active. Roughly 18% stayed inconclusive and do not appear here. Cut-off read from the data, not from the text of the source: active = normalized growth mostly below about 0.91 (no sharp cut-off); inconclusive = no clear call, values can overlap the other calls; inactive = mostly above about 0.92. Some of the results follow.

Assay: chemical genetic growth profiling, strain panel (AID 1159580);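 note: tested at 20 µM; growth read once vehicle control cultures reached saturation at 30 °C; 1 = growth at the plate median or of vehicle wells; lower values mean less growth of the strain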
Settings: S. cerevisiae deletion strains, growth OD
[1] = locus YDL101C, strain DUN1, stronger effect = lower value
[2] = locus YHR030C, strain SLT2, stronger effect = lower value

Measured: normalized growth

N#Cc1cccc(CSC2=NCN(C3CC3)CN2)c1
inactive: locus YAL013W, strain DEP1, stronger effect = lower value 1 | locus YBR229C, strain ROT2, stronger effect = lower value 1.01 | [1] 0.98 | locus YDR150W, strain NUM1, stronger effect = lower value 0.934 | locus YEL061C, strain CIN8, stronger effect = lower value 1.02 | locus YGR078C, strain PAC10, stronger effect = lower value 0.996 | [2] 1 | locus YHR087W, strain rtc3, stronger effect = lower value 1.03 | locus YJL187C, strain SWE1, stronger effect = lower value 1 | locus YJR043C, strain POL32, stronger effect = lower value 0.979 | locus YJR075W, strain HOC1, stronger effect = lower value 0.989 | locus YKL190W, strain CNB1, stronger effect = lower value 1.01 | locus YLR039C, strain RIC1, stronger effect = lower value 1.05 | locus YLR058C, strain SHM2 (second series), stronger effect = lower value 1.01 | locus YLR085C, strain ARP6, stronger effect = lower value 0.993 | locus YLR262C, strain YPT6, stronger effect = lower value 1.04 | locus YML094W, strain GIM5, stronger effect = lower value 1.01 | locus YMR219W, strain ESC1, stronger effect = lower value 1.01 | locus YMR263W, strain SAP30, stronger effect = lower value 0.952 | locus YMR307W, strain GAS1, stronger effect = lower value 0.978 | locus YNL153C, strain GIM3, stronger effect = lower value 0.997 | locus YNL298W, strain CLA4 (second series), stronger effect = lower value 1.02 | locus YNL322C, strain KRE1, stronger effect = lower value 0.999 | locus YNR030W, strain Alg12, stronger effect = lower value 1.02 | locus YPL055C, strain LGE1, stronger effect = lower value 0.886 | locus YPL241C, strain CIN2, stronger effect = lower value 1.01 | locus YPR135W, strain CTF4, stronger effect = lower value 1

N#Cc1cccc(CSc2nc3ccc(C(F)(F)F)cc3[nH]2)c1
inactive: locus YAR019C, strain CDC15, stronger effect = lower value 0.965 | locus YBL105C, strain PKC1, stronger effect = lower value 0.968 | locus YBR135W, strain CKS1, stronger effect = lower value 0.973 | locus YBR136W, strain MEC1, stronger effect = lower value 0.968 | locus YBR160W, strain CDC28, stronger effect = lower value 0.968 | locus YDL017W, strain CDC7, stronger effect = lower value 0.972 | locus YDL028C, strain MPS1, stronger effect = lower value 0.978 | [1] 0.969 | locus YDL108W, strain KIN28, stronger effect = lower value 0.973 | locus YDL132W, strain cdc53, stronger effect = lower value 0.976 | locus YDL214C, strain PRR2, stronger effect = lower value 0.893 | locus YDR052C, strain DBF4, stronger effect = lower value 0.962 | locus YDR054C, strain cdc34, stronger effect = lower value 0.962 | locus YDR226W, strain ADK1, stronger effect = lower value 0.969 | locus YDR477W, strain SNF1, stronger effect = lower value 0.903 | locus YER123W, strain YCK3, stronger effect = lower value 0.881 | locus YER133W, strain GLC7, stronger effect = lower value 0.895 | locus YFL009W, strain cdc4, stronger effect = lower value 0.974 | locus YFL029C, strain CAK1, stronger effect = lower value 0.966 | locus YFR003C, strain YPI1, stronger effect = lower value 0.97 | locus YFR019W, strain FAB1, stronger effect = lower value 0.936 | locus YFR028C, strain CDC14, stronger effect = lower value 0.971 | locus YGR040W, strain KSS1, stronger effect = lower value 0.908 | locus YGR052W, strain FMP48, stronger effect = lower value 0.938 | locus YGR092W, strain DBF2, stronger effect = lower value 0.933 | [2] 0.858 | locus YHR079C, strain IRE1, stronger effect = lower value 0.851 | locus YHR082C, strain KSP1, stronger effect = lower value 0.965 | locus YHR205W, strain SCH9, stronger effect = lower value 0.898 | locus YIL147C, strain SLN1, stronger effect = lower value 0.972 | locus YJL095W, strain BCK1, stronger effect = lower value 0.901 | locus YJL128C, strain PBS2, stronger effect = lower value 0.909 | locus YJL157C, strain FAR1, stronger effect = lower value 0.89 | locus YJR016C, strain ILV3, stronger effect = lower value 0.97 | locus YJR066W, strain TOR1 (second series), stronger effect = lower value 0.848 | locus YJR066W, strain TOR1, stronger effect = lower value 0.935 | locus YKL048C, strain ELM1, stronger effect = lower value 0.963 | locus YKL067W, strain YNK1, stronger effect = lower value 0.889 | locus YKL101W, strain HSL1, stronger effect = lower value 0.901 | locus YKL193C, strain SDS22, stronger effect = lower value 0.973 | locus YKL203C, strain TOR2, stronger effect = lower value 0.937 | locus YLR133W, strain CKI1, stronger effect = lower value 0.898 | locus YLR403W, strain SFP1, stronger effect = lower value 0.907 | locus YML070W, strain DAK1, stronger effect = lower value 0.889 | locus YMR001C, strain CDC5, stronger effect = lower value 0.971 | locus YMR205C, strain PFK2 (second series), stronger effect = lower value 0.924 | locus YMR277W, strain FCP1, stronger effect = lower value 0.969 | locus YNL006W, strain LST8, stronger effect = lower value 0.97 | locus YNL020C, strain ARK1, stronger effect = lower value 0.892 | locus YNL161W, strain CBK1, stronger effect = lower value 0.965 | locus YNL183C, strain NPR1, stronger effect = lower value 0.92 | locus YNL207W, strain RIO2, stronger effect = lower value 0.966 | locus YNL222W, strain SSU72, stronger effect = lower value 0.976 | locus YNL307C, strain MCK1 (second series), stronger effect = lower value 0.89 | locus YOL078W, strain AVO1, stronger effect = lower value 0.974 | locus YOL136C, strain PFK27, stronger effect = lower value 0.858 | locus YOR061W, strain CKA2, stronger effect = lower value 0.9 | locus YOR119C, strain RIO1, stronger effect = lower value 0.962 | locus YOR231W, strain MKK1, stronger effect = lower value 0.871 | locus YOR329C, strain SCD5, stronger effect = lower value 0.96 | locus YPL031C, strain PHO85, stronger effect = lower value 0.88 | locus YPL153C, strain RAD53, stronger effect = lower value 0.899 | locus YPL204W, strain HRR25, stronger effect = lower value 0.877 | locus YPL209C, strain IPL1, stronger effect = lower value 0.967 | locus YPL256C, strain CLN2, stronger effect = lower value 0.882 | locus YPR025C, strain CCL1, stronger effect = lower value 0.972 | locus YPR106W, strain ISR1, stronger effect = lower value 0.956 | locus YPR111W, strain DBF20, stronger effect = lower value 0.946 | strain NNK1, stronger effect = lower value 0.944 | strain TSCII, stronger effect = lower value 0.965
active: locus YLR113W, strain HOG1, stronger effect = lower value 0.793
